# In PubChem BioAssay (Tox21):
# Inconclusive results are not listed. Entries that show only a call come without a potency. Unmarked numbers belong to inactive results. Activity calls are given as the source filed them. Calls follow the shape of the dose curve; as a rule, active = well fitted curve in the direction sought with a large enough effect in the repeat runs; inconclusive = weak or mixed curves; inactive = no such curve, though single readings can be large; an effect the other way counts as inactive or inconclusive.
# Tests used:
# [1] = molecular target: Nuclear receptor subfamily 1 group I member 2 (Homo sapiens) (UniProt O75469); assay: CYP3A4 induction through human pregnane X receptor (PXR) by small molecules, qHTS assay (AID 1346984); also: nearly all actives have a fitted effect of over 40% in size
# Summary of the method: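 Steps: seed DPX-2 cells, 5 hr at 37C; pin-transfer compounds; 24 hr at 37C; add Luciferin-IPA (3uM final), 3 hr at 37C; add One-Glo, 30 min RT; read luminescence.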
# [2] = molecular target: Nuclear receptor subfamily 1 group I member 2 (Homo sapiens) (UniProt O75469); assay: Human pregnane X receptor (PXR) activation by small molecules, qHTS assay (AID 1346985); also: nearly all actives have a fitted effect of over 40% in size
# Summary of the method: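 DPX-2 cells (HepG2 co-transfected with a PXR response element and a CYP3A4-promoter luciferase construct) were seeded at 2,000 per well, rested 5 hr at 37C, then exposed to DMSO-dissolved compounds for 24 hr. Activation was read as luciferase luminescence.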
# [3] = molecular target: Cytochrome P450 2C19 (Homo sapiens) (UniProt P33261); assay: Cytochrome P450 Family 2 Subfamily C Member 19 (CYP2C19) small molecule antagonists: luciferase reporter qHTS assay (AID 1671197); also: nearly all actives have a fitted effect of over 65% in size; also: potency is read from the fitted curve at half-maximal effect; as to activity change, negative = inhibition: series mostly up to about 120 µM
# Cytochrome P450 2C19 (Homo sapiens), sequence (P33261 whole entry, looked up): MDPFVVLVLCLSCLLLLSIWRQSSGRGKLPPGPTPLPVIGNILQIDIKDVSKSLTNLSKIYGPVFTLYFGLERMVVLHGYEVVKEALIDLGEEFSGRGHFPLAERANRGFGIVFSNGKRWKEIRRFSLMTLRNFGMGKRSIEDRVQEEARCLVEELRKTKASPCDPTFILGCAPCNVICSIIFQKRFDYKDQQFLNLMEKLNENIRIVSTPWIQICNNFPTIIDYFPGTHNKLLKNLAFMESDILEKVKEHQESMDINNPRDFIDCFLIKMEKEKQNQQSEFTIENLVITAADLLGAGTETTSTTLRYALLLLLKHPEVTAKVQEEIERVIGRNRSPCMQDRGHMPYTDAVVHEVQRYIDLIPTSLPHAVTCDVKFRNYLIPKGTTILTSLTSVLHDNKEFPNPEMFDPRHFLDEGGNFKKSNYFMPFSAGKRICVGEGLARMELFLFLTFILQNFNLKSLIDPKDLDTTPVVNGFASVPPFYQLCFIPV
# Summary of the method: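 CYP2C19 P450-Glo, 1536-well qHTS. Cpd + enzyme/proluciferin substrate 10 min RT; + NADPH regen, 37C 1 h; stop with luciferin detection reagent, 20 min RT, luminescence (RLU). Pos ctrl ketoconazole.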
# [4] = molecular target: Cytochrome P450 2C9 (Homo sapiens) (UniProt P11712); assay: Cytochrome P450 Family 2 Subfamily C Member 9 (CYP2C9) small molecule antagonists: luciferase reporter qHTS assay (AID 1671198); also: series mostly up to about 120 µM; nearly all actives have a fitted effect of over 50% in size
# Cytochrome P450 2C9 (Homo sapiens), sequence (P11712 whole entry, looked up): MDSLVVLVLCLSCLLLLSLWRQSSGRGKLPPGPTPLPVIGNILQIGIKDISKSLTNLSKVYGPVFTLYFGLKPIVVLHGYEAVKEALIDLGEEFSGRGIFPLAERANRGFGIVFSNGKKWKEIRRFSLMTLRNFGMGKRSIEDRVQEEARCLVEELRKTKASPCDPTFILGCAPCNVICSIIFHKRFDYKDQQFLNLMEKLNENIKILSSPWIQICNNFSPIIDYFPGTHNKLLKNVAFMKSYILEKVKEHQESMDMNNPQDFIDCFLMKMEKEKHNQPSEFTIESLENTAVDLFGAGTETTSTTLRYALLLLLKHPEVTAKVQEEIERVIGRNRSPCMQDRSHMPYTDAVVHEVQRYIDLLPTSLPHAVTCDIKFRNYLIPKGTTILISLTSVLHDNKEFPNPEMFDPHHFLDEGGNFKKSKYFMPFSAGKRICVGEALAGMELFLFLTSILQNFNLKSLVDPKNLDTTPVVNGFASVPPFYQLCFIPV
# Summary of the method: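 P450-Glo proluciferin substrate with CYP2C9 enzyme; 10 min RT preincubation, then NADPH regeneration 1 h at 37C; luciferin detection reagent 20 min RT, luminescence in relative luminescence units.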
# [5] = molecular target: Voltage-gated inwardly rectifying potassium channel KCNH2 (Homo sapiens) (UniProt Q12809); assay: Human Ether-a-go-go-Related Gene (hERG) channel small molecule antagonists: fluorescence cell-based qHTS assay (AID 1671200); also: nearly all actives have a fitted effect of over 50% in size; also: potency is read from the fitted curve at half-maximal effect; as to activity change, negative = inhibition: series mostly up to about 77 µM
# Voltage-gated inwardly rectifying potassium channel KCNH2 (Homo sapiens), sequence (Q12809 whole entry, looked up): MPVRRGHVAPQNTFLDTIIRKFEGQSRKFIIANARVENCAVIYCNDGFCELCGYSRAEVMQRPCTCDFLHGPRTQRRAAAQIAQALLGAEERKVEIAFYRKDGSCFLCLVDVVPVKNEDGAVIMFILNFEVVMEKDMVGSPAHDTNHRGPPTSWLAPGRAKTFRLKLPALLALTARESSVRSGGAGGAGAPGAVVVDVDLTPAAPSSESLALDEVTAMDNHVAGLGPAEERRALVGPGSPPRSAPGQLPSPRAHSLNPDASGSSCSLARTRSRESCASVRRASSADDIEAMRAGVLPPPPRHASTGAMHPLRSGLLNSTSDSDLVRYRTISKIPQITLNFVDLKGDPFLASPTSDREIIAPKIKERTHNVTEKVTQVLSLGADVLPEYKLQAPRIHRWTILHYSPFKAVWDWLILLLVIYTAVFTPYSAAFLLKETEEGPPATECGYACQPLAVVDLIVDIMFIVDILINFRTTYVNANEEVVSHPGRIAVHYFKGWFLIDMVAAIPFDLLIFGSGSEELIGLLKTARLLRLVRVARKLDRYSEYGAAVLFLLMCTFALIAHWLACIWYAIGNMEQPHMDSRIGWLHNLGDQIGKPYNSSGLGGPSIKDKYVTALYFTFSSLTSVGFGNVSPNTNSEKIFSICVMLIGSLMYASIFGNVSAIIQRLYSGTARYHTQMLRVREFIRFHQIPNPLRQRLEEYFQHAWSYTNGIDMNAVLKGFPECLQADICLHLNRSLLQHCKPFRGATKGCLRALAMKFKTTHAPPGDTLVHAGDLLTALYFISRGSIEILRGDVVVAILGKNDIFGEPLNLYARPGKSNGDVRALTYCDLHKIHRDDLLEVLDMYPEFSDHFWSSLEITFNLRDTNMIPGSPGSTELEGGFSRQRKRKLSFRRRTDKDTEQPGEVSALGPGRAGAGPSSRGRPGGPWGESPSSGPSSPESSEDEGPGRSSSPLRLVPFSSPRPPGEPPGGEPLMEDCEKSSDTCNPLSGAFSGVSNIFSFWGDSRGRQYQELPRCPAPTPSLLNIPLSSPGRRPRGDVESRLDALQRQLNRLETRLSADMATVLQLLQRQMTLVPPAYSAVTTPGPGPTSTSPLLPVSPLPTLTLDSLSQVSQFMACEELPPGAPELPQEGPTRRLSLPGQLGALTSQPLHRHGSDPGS
# Summary of the method: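 Thallium flux as potassium surrogate: FluxOR II dye loaded 1 h at room temperature into hERG-expressing U2OS cells, then stimulus buffer added after 10 min. Kinetic 480 nm excitation/540 nm emission read, 2 min.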
# [6] = molecular target: Cytochrome P450 3A4 (Homo sapiens) (UniProt P08684); assay: Cytochrome P450 Family 3 Subfamily A Member 4 (CYP3A4) small molecule antagonists: luciferase reporter qHTS assay (AID 1671201); also: series mostly up to about 120 µM; nearly all actives have a fitted effect of over 50% in size
# Cytochrome P450 3A4 (Homo sapiens), sequence (P08684 whole entry, looked up): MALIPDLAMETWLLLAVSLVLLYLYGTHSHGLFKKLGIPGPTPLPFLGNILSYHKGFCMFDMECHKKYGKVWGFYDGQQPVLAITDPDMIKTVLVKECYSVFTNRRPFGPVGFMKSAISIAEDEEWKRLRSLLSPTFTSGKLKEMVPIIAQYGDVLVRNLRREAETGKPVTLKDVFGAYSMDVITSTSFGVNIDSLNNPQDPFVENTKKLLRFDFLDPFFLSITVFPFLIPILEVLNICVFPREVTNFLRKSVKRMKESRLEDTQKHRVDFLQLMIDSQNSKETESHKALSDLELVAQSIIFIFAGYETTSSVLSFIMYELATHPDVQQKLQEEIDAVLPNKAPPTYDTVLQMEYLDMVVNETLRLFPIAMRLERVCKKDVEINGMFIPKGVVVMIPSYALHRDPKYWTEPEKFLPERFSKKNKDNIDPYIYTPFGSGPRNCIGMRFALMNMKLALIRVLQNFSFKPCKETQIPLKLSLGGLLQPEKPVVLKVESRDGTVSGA
# Summary of the method: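 Recombinant human CYP3A4 converts a proluciferin substrate to luciferin over 1 h at room temperature after NADPH regeneration solution is added (compound preincubated 10 min); detection reagent stops reaction, luminescence read 20 min later as relative units.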
# [7] = molecular target: Nuclear receptor subfamily 1 group I member 2 (Rattus norvegicus) (UniProt Q9R1A7); assay: Rat pregnane X receptor (rPXR) activation by small molecules, qHTS assay (AID 1346983); conditions: rPXR luciferase reporter cells, One-Glo luminescence, 24 h; max activation: hits give high values; also: nearly all actives have a fitted effect of over 20% in size
# Nuclear receptor subfamily 1 group I member 2 (Rattus norvegicus), sequence (Q9R1A7 whole entry, looked up): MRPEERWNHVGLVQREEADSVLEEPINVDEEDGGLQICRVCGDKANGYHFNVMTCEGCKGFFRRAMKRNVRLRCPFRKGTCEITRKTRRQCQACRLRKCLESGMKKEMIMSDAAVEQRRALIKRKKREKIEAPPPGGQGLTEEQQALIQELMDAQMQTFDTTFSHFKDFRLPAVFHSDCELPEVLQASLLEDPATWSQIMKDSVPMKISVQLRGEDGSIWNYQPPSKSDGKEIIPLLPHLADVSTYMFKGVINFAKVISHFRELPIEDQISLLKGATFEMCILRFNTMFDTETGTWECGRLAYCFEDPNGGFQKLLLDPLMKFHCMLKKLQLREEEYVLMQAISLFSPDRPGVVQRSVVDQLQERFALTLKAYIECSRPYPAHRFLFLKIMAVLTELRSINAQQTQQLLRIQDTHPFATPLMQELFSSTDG
# Summary of the method: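 Cell-based rPXR activation assay: rPXR cells, 2,000 per well, rested 5hr at 37 C, then exposed to compounds in DMSO for 24 hr at 37 C. Luciferase activity read by One-Glo luminescence after 30 min at room temperature.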
# [8] = molecular target: Cytochrome P450 2D6 (Homo sapiens) (UniProt P10635); assay: Cytochrome P450 Family 2 Subfamily D Member 6 (CYP2D6) small molecule antagonists: luciferase reporter qHTS assay (AID 1671196); also: nearly all actives have a fitted effect of over 50% in size; also: potency is read from the fitted curve at half-maximal effect; as to activity change, negative = inhibition: series mostly up to about 120 µM
# Cytochrome P450 2D6 (Homo sapiens), sequence (P10635 whole entry, looked up): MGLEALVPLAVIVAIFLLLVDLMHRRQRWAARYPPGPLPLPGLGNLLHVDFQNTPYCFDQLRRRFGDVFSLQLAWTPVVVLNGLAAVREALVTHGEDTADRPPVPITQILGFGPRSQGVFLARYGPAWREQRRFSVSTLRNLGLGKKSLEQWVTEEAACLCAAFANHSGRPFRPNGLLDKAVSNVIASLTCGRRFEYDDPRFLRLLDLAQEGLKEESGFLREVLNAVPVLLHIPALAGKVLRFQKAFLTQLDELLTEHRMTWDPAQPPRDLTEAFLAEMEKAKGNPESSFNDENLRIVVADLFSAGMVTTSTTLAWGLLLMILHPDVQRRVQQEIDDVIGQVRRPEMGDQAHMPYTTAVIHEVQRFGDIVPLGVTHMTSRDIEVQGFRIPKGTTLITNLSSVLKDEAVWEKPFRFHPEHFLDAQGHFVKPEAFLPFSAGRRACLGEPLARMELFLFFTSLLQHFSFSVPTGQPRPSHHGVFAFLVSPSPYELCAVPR
# Summary of the method: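 P450-Glo format: CYP2D6 converts a proluciferin substrate to luciferin in an NADPH-driven reaction lasting 1 h at room temperature. Light output, proportional to CYP2D6 activity, reflects interference by test chemicals.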
# [9] = molecular target: Cytochrome P450 1A2 (Homo sapiens) (UniProt P05177); assay: Cytochrome P450 Family 1 Subfamily A Member 2 (CYP1A2) small molecule antagonists: luciferase reporter qHTS assay (AID 1671199); also: nearly all actives have a fitted effect of over 50% in size; also: potency is read from the fitted curve at half-maximal effect; as to activity change, negative = inhibition: series mostly up to about 120 µM
# Cytochrome P450 1A2 (Homo sapiens), sequence (P05177 whole entry, looked up): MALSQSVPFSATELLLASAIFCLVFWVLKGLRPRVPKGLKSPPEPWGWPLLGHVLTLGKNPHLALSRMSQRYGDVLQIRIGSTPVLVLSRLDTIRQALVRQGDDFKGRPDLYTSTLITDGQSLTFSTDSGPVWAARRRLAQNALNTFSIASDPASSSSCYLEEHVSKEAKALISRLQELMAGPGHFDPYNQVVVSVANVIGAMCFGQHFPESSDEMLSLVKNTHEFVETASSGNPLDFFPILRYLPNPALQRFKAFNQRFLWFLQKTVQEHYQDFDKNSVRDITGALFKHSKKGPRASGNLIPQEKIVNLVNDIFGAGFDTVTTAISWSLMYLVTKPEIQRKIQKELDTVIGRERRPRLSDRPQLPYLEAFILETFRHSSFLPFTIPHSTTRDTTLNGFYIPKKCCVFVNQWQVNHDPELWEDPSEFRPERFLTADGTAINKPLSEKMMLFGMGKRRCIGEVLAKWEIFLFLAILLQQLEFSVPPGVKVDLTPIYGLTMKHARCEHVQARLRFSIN
# Summary of the method: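 Inhibition of CYP1A2 conversion of proluciferin to luciferin, detected by luminescence. Reaction run 1 h at room temperature with NADPH regeneration after brief compound preincubation.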
structure (smiles),measurement,setting,value
CCCCN=C(N)N=C(N)N,outcome,[1],inactive
same,outcome,[2],inactive
same,Potency,[3],inactive
same,Potency,[4],inactive
same,Potency,[5],inactive
same,Potency,[6],inactive
CN(C)CCc1c[nH]c2ccc(C[C@H]3COC(=O)N3)cc12,max activation,[7],-1.7%
same,outcome,[1],inactive
same,outcome,[2],inactive
same,Potency,[3],inactive
same,Potency,[4],inactive
same,Potency,[5],inactive
same,Potency,[6],inactive
C[C@H]1COc2c(C3(N)CC3)c(F)cc3c(=O)c(C(=O)O)cn1c23,outcome,[1],inactive
same,outcome,[2],inactive
same,Potency,[8],inactive
same,Potency,[3],inactive
same,Potency,[9],inactive
same,Potency,[5],inactive
same,Potency,[6],inactive
NCC1CCC(C(=O)Oc2ccc(CCC(=O)O)cc2)CC1 (stereo unspecified),outcome,[1],inactive
same,outcome,[2],inactive
same,Potency,[8],inactive
same,Potency,[3],inactive
same,Potency,[4],inactive
same,Potency,[9],inactive
same,Potency,[5],inactive
same,Potency,[6],inactive
O=P(O)(O)C(O)(Cc1cccnc1)P(=O)(O)O,outcome,[1],inactive
same,outcome,[2],inactive
same,Potency,[8],inactive
same,Potency,[3],inactive
same,Potency,[4],inactive
same,Potency,[9],inactive
same,Potency,[5],inactive
same,Potency,[6],inactive
CCOc1ccccc1OCCN[C@H](C)Cc1ccc(OC)c(S(N)(=O)=O)c1,outcome,[1],inactive
same,outcome,[2],inactive
same,Potency,[8],12.3 µM (active)
same,Potency,[3],inactive
same,Potency,[9],inactive
same,Potency,[5],21.3 µM (active)
CN(C)CCc1c[nH]c2ccc(CS(=O)(=O)N3CCCC3)cc12,outcome,[1],inactive
same,outcome,[2],inactive
same,Potency,[3],inactive
same,Potency,[4],inactive
same,Potency,[9],inactive
same,Potency,[5],inactive
same,Potency,[6],inactive
COc1cnc(NS(=O)(=O)c2ccc(N)cc2)nc1,outcome,[1],inactive
same,outcome,[2],inactive
same,Potency,[8],inactive
same,Potency,[4],inactive
same,Potency,[9],inactive
same,Potency,[5],inactive
same,Potency,[6],inactive
N[C@H]1C(O)O[C@H](CO)[C@@H](O)[C@@H]1O (stereo partly specified),outcome,[1],inactive
same,outcome,[2],inactive
same,Potency,[8],30.9 µM (active)
same,Potency,[3],inactive
same,Potency,[4],inactive
same,Potency,[9],inactive
same,Potency,[5],inactive
same,Potency,[6],inactive
CC(C)(C)C(=O)NCCCC(=O)O,outcome,[1],inactive
same,outcome,[2],inactive
same,Potency,[8],inactive
same,Potency,[3],inactive
same,Potency,[4],inactive
same,Potency,[9],inactive
same,Potency,[5],inactive
same,Potency,[6],inactive
CN(C)CCC[C@@]1(c2ccc(F)cc2)OCc2cc(C#N)ccc21,outcome,[1],inactive
same,outcome,[2],inactive
same,Potency,[3],inactive
same,Potency,[4],inactive
same,Potency,[6],inactive
Cc1nc2ccc(Cl)cc2[nH]1,Potency,[8],31.7 µM (active)
same,Potency,[3],39.8 µM (active)
same,Potency,[4],inactive
same,Potency,[9],2.82 µM (active)
same,Potency,[5],inactive
CC(=O)SC[C@@H](C)C(=O)N1CCC[C@H]1C(=O)N[C@@H](Cc1ccccc1)C(=O)O,Potency,[8],inactive
same,Potency,[3],inactive
same,Potency,[4],inactive
same,Potency,[9],inactive
same,Potency,[5],inactive
same,Potency,[6],inactive
CC(C)(O)c1ccc(C(C)(C)O)cc1,Potency,[8],inactive
same,Potency,[3],inactive
same,Potency,[4],inactive
same,Potency,[9],inactive
same,Potency,[5],inactive
same,Potency,[6],inactive
CC(C)OCCO,Potency,[8],inactive
same,Potency,[3],inactive
same,Potency,[4],inactive
same,Potency,[9],inactive
same,Potency,[5],inactive
same,Potency,[6],inactive
CCCCCCCCCCCC(C)=O,Potency,[8],inactive
same,Potency,[3],inactive
same,Potency,[4],inactive
same,Potency,[9],inactive
same,Potency,[5],inactive
same,Potency,[6],inactive
N=C(N)S(=O)O,Potency,[8],inactive
same,Potency,[3],inactive
same,Potency,[4],inactive
same,Potency,[9],inactive
same,Potency,[5],inactive
same,Potency,[6],inactive
C=CC(=O)OCC[N+](C)(C)C,Potency,[8],inactive
same,Potency,[3],inactive
same,Potency,[4],inactive
same,Potency,[9],inactive
same,Potency,[5],inactive
same,Potency,[6],inactive
C[C@@H]1CCC[C@H](C)N1CCCC(O)(c1ccccc1)c1ccccn1 (stereo partly specified),Potency,[8],0.692 µM (active)
same,Potency,[3],inactive
same,Potency,[4],inactive
same,Potency,[9],inactive
same,Potency,[5],8.49 µM (active)
C=CCN1CCc2nc(N)sc2CC1,outcome,[1],inactive
same,outcome,[2],inactive
same,Potency,[4],inactive
same,Potency,[9],inactive
same,Potency,[5],inactive
same,Potency,[6],inactive
Cc1ccccc1C#N,Potency,[8],inactive
same,Potency,[3],inactive
same,Potency,[4],inactive
same,Potency,[9],inactive
same,Potency,[5],inactive
same,Potency,[6],inactive
CCOC(=O)CC(C(C)=O)C(C)=O,Potency,[8],inactive
same,Potency,[3],inactive
same,Potency,[4],inactive
same,Potency,[9],inactive
same,Potency,[5],inactive
same,Potency,[6],inactive
C=CCOC(=O)CCCCCCCC,Potency,[8],63.8 µM (active)
same,Potency,[3],inactive
same,Potency,[4],inactive
same,Potency,[9],40.2 µM (active)
same,Potency,[5],inactive
same,Potency,[6],inactive
O=C(CCBr)N1CCN(C(=O)CCBr)CC1,outcome,[1],inactive
same,outcome,[2],inactive
same,Potency,[3],inactive
same,Potency,[4],inactive
same,Potency,[5],inactive
same,Potency,[6],inactive
COc1ccc2cc(CCC(C)=O)ccc2c1,outcome,[1],inactive
same,Potency,[8],inactive
same,Potency,[3],11 µM (active)
same,Potency,[5],inactive
same,Potency,[6],inactive
CCCCC(O)/C=C(C)/C=C/C=C/C(=O)N1CCCC1=O (stereo unspecified),Potency,[8],inactive
same,Potency,[3],inactive
same,Potency,[4],inactive
same,Potency,[9],inactive
same,Potency,[5],inactive
CCCCCCCCCCCCCCCC(=O)OC,"activity change, negative = inhibition",[8],1.63% [at 23.6 µM]
same,"activity change, negative = inhibition",[3],-1.98% [at 23.6 µM]
same,"activity change, negative = inhibition",[4],2.75% [at 23.6 µM]
same,"activity change, negative = inhibition",[9],-2.98% [at 23.6 µM]
same,"activity change, negative = inhibition",[5],-9.56% [at 15.8 µM]
same,"activity change, negative = inhibition",[6],2.42% [at 23.6 µM]
CCCc1ncc(C(=O)O)s1,Potency,[8],inactive
same,Potency,[3],inactive
same,Potency,[4],inactive
same,Potency,[9],inactive
same,Potency,[5],inactive
same,Potency,[6],inactive
CC(C)(C)c1ccc(C(=O)CCCCl)cc1,Potency,[8],inactive
same,Potency,[3],inactive
same,Potency,[4],inactive
same,Potency,[9],12.3 µM (active)
same,Potency,[5],inactive
same,Potency,[6],inactive
